Consider 37 molecules from PubChem BioAssay (NCATS).

Several values for one entry are separate records, joined by “and”; a condition that tells them apart may be missing. Equal entries are not always repeated. Inconclusive results are not listed. Where a call stands in place of a potency, no number is given. Activity calls are given as the source filed them. Calls follow the shape of the full dose curve.
Potency is read from the fitted curve at half-maximal effect.

The first assay in a line: Cytotoxicity counterscreen for inhibitors of SARS-CoV-2 cell entry (AID 1645845). Also: nearly all actives have a fitted effect of over 50% in size. To be noted: cell viability (SARS-CoV-2 entry assay cells); series mostly up to 57.1 µM. In outline:
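HEK293-ACE2 cells (Expi293F stably expressing human ACE2) seeded overnight, then compound for 1 h plus 48 h at 37C. Viability as ATP content by luminescence; normalized to wells with cells and media-only wells.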
A general note: The purpose of a counterscreen is to sort out artefacts and off-target activity.
In the case of `CC(C)(C)c1cc(C(=O)O)c(NC(=O)Nc2ccc3[nH]ncc3c2)s1`, the Potency entry is “inactive”. In the case of `NC(=O)C1CCCc2c1[nH]c1ccc(Cl)cc21` (configuration not stated), the Potency entry was “inactive”. Take `O=C1CCCC2=C1C(c1[nH]ncc1Cl)N=C(Nc1nc3ccccc3o1)N2` (configuration not stated): the Potency result is “inactive”. On to `C[C@H](CN1CCCC1)C(=O)c1ccc(C(F)(F)F)cc1`, for which the Potency result was “inactive”. Take `CCc1cc(Nc2nccc(-c3c(-c4ccc(OC)c(C(=O)Nc5c(F)cccc5F)c4)nc4ccccn34)n2)c(OC)cc1N1CCC(N2CCN(S(C)(=O)=O)CC2)CC1`: the Potency entry was “inactive”. Same read-out and setting: the same measure for `CC(=O)Oc1cccc(C)c1`: “inactive”. Regarding `CC1=C(/C=C/C(C)=C/C=C/C(C)=C/C(=O)O)C(C)(C)CCC1`, the Potency entry is “inactive”.

On to `c1ccc2c(CCNc3ccc(Nc4ccncc4)cc3)c[nH]c2c1`, for which the Potency is 17.8 µM (active). As for `COc1ccc2c3n(c(=NC(=O)c4cccnc4)nc2c1OC)CCN3`, the activity change, negative = cytotoxicity is 3.4% [at 5.25 µM] (inactive).

In the case of `CC(C)(C)c1nnc(NS(=O)(=O)c2ccccc2)s1`, the Potency result is “inactive”.

For `CC(C)c1ccc(Cn2ccc3c4c(N)nc(NC5CC5)nc4ccc32)cc1`, the Potency was 2.51 µM (active). `Cc1ccnc(NS(=O)(=O)c2ccc(NC(=O)Nc3ccc(S(=O)(=O)Nc4nccc(C)n4)cc3)cc2)n1`: the Potency result is “inactive”. As to `O=C(O)c1ccccn1`, the Potency entry is “inactive”. Same read-out and setting: the same measure for `C[C@@H](N)C(=O)O`: “inactive”; for `CC(C)(Sc1ccc(CCN(CCCCC2CCCCC2)C(=O)NC2CCCCC2)cc1)C(=O)O`: “inactive”; for `O=[N+]([O-])c1ccc([As](=O)(O)O)cc1`: “inactive”. The same measure, in the same setting: the same measure for `COc1ccc(-c2c(-c3ccc(O)cc3O)n[nH]c2C)cc1`: “inactive”; for `CCCCCN(CCC12CC3CC(CC(C3)C1)C2)C(=O)NCCCc1ccncc1`: “inactive”; for `Fc1cc(-c2cccc3ncc(-c4cnn(C5CCNCC5)c4)nc23)cc(F)c1CN1CCOCC1`: 31.6 µM (active). With `CC[C@@H](C)[C@H](NC(=O)[C@H](CC1CCCCC1)NC(=O)c1ccno1)C(=O)N1CCC2(CCc3ccccc32)CC1`, the Potency result is “inactive”.

The next assay in a line: Primary qHTS to identify inhibitors of SARS-CoV-2 cell entry (AID 1645846). Also: nearly all actives have a fitted effect of over 45% in size. To be noted: SARS-CoV-2 pseudovirus cell entry assay, luminescence; activity change, negative = inhibition: at 57.1 µM (top of the series) unless noted; series mostly up to 57.1 µM. In outline: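 Data are normalized to wells receiving SARS-CoV-2-S pseudoparticles and those given bald particles. Entry signal was luciferase luminescence in stable hACE2 Expi293F cells, 48 hr post-infection, after 1 hr compound pretreatment.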
For orientation: Quantitative high-throughput screening tests each substance at several concentrations.
For the molecule `COCCNCCCn1c(C(=O)CF)c(-c2ccc(C)cc2)c2c(N)ncnc21`, the Potency result is “inactive”. `COc1ccccc1-c1cccc(-c2c(O)c3cc(C#N)c(Cl)cc3[nH]c2=O)c1`: the activity change, negative = inhibition was -22.8%. Take `CCOc1cc(C(=O)Nc2ccc(Cl)c(-c3nc4ccccc4[nH]3)c2)cc(OCC)c1OCC`: the Potency was 25.1 µM (active). On to `CN1CCN(c2c(F)cc3c(=O)c(C(=O)O)cn4c3c2OCN4C)CC1`, for which the Potency entry is “inactive”. In the case of `Cc1cccc(-c2[nH]ncc2-c2ccc3ncccc3n2)n1`, the activity change, negative = inhibition is -1.7%. For `C=CCNC(N)=S`, the Potency entry was “inactive”. `CS(=O)(=O)c1ccc(C(=O)Nc2ccc(Cl)c(-c3ccccn3)c2)c(Cl)c1`: the activity change, negative = inhibition is -12.8% and -5.84%. On to `CCCOC(=O)c1ccc(O)cc1`, for which the Potency result is “inactive”. Still for that read-out and setting: the same measure for `NCCCC(N)(C(=O)O)C(F)F` (configuration not stated): “inactive”; for `Cc1cnc(Nc2ccc(OCCN3CCCC3)cc2)nc1Nc1cccc(S(=O)(=O)NC(C)(C)C)c1`: 22.4 µM (active). Take `Cn1c(Nc2ccc(C(F)(F)F)cc2)nc2cc(Oc3ccnc(-c4ncc(C(F)(F)F)[nH]4)c3)ccc21`: the activity change, negative = inhibition was -24.1%. As to `Cc1cccc(-c2nn(C(=S)Nc3ccccc3)cc2-c2ccnc3ccccc23)n1`, the Potency entry is “inactive”. Regarding `OCCn1cc(-c2cnc3nnn(Cc4ccc5ncccc5c4)c3n2)cn1`, the Potency result is “inactive”.

Take `Clc1ccccc1CN1CCc2sccc2C1`: the Potency entry is “inactive”. With `CNC(=O)c1ccc(N2C(=S)N(c3ccc(C#N)c(C(F)(F)F)c3)C(=O)C2(C)C)cc1F`, the Potency was 22.4 µM (active).

For `CC1(O)CC(c2nc(-c3ccc4ccc(-c5ccccc5)nc4c3)c3c(N)nccn23)C1` (configuration not stated), the activity change, negative = inhibition is -23.9%. Still for that read-out and setting: to `CN(C)c1ccc(C2Nc3ccc4ccccc4c3C3=C2C(=O)CC(C)(C)C3)cc1Br` (configuration not stated) belongs -8.04%.

In the case of `CC(C)(C)c1cc(C(=O)O)c(NC(=O)Nc2ccc3[nH]ncc3c2)s1`, the Potency result was “inactive”. For `NC(=O)C1CCCc2c1[nH]c1ccc(Cl)cc21` (configuration not stated), the Potency entry was “inactive”. In the case of `O=C1CCCC2=C1C(c1[nH]ncc1Cl)N=C(Nc1nc3ccccc3o1)N2` (configuration not stated), the activity change, negative = inhibition was -4.23%.

Turning to `C[C@H](CN1CCCC1)C(=O)c1ccc(C(F)(F)F)cc1`, the activity change, negative = inhibition is -4.68%. As for `CCc1cc(Nc2nccc(-c3c(-c4ccc(OC)c(C(=O)Nc5c(F)cccc5F)c4)nc4ccccn34)n2)c(OC)cc1N1CCC(N2CCN(S(C)(=O)=O)CC2)CC1`, the Potency entry is “inactive”. Take `CC(=O)Oc1cccc(C)c1`: the activity change, negative = inhibition was 0.724%. Take `CC1=C(/C=C/C(C)=C/C=C/C(C)=C/C(=O)O)C(C)(C)CCC1`: the Potency result was “inactive”.

For `c1ccc2c(CCNc3ccc(Nc4ccncc4)cc3)c[nH]c2c1`, the Potency is 8.91 µM (active).

On to `COc1ccc2c3n(c(=NC(=O)c4cccnc4)nc2c1OC)CCN3`, for which the activity change, negative = inhibition is -3.67% [at 5.25 µM]. As to `CC(C)(C)c1nnc(NS(=O)(=O)c2ccccc2)s1`, the Potency result is “inactive”. With `CC(C)c1ccc(Cn2ccc3c4c(N)nc(NC5CC5)nc4ccc32)cc1`, the activity change, negative = inhibition is -96.8%. Consider `Cc1ccnc(NS(=O)(=O)c2ccc(NC(=O)Nc3ccc(S(=O)(=O)Nc4nccc(C)n4)cc3)cc2)n1`, for which the activity change, negative = inhibition was -16.3%. Same read-out and setting: to `O=C(O)c1ccccn1` belongs -3.73%; to `C[C@@H](N)C(=O)O`, -18.7%. As for `CC(C)(Sc1ccc(CCN(CCCCC2CCCCC2)C(=O)NC2CCCCC2)cc1)C(=O)O`, the activity change, negative = inhibition stood at 4.91%. Still for that read-out and setting: to `O=[N+]([O-])c1ccc([As](=O)(O)O)cc1` belongs 1.4%. Consider `COc1ccc(-c2c(-c3ccc(O)cc3O)n[nH]c2C)cc1`, for which the activity change, negative = inhibition is -56.7%. Take `CCCCCN(CCC12CC3CC(CC(C3)C1)C2)C(=O)NCCCc1ccncc1`: the activity change, negative = inhibition was -12.6%. Take `Fc1cc(-c2cccc3ncc(-c4cnn(C5CCNCC5)c4)nc23)cc(F)c1CN1CCOCC1`: the Potency was 12.6 µM (active). As for `CC[C@@H](C)[C@H](NC(=O)[C@H](CC1CCCCC1)NC(=O)c1ccno1)C(=O)N1CCC2(CCc3ccccc32)CC1`, the Potency entry was “inactive”.
